From PMC5540273 (PLoS ONE, 2017)

Tests used:
Conditions in all cases: concentration: 1 μM, replicates: in singlicate; n = 1
PAK2 = tested on: PAK2
PAK3 = tested on: PAK3
PAK4 = tested on: PAK4
PAK6 = tested on: PAK6
PAK7 = tested on: PAK7
PCTK1 = tested on: T1, PCTK1
T1 construct: gene CDK16

PCTK2 = tested on: T2, PCTK2
T2 construct: gene CDK17

PCTK3 = tested on: T3, PCTK3
T3 construct: gene CDK18

PDGFRA = tested on: PDGFRA
PDGFRB = tested on: PDGFRB
PDPK1 = tested on: PDPK1
PFTAIRE2 = tested on: PFTAIRE2
PFTK1 = tested on: T4, PFTK1
T4 construct: gene CDK14

PHKG1 = tested on: PHKG1
PHKG2 = tested on: PHKG2
PIK3C2B = tested on: PIK3C2B
PIK3C2G = tested on: PIK3C2G
PIK3CA = tested on: PIK3CA
PIK3CB = tested on: PIK3CB
PIK3CD = tested on: PIK3CD
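Also: KINOMEscan kinase panel screen.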

SMILES	%Inh (PAK2) [%]	%Inh (PAK3) [%]	%Inh (PAK4) [%]	%Inh (PAK6) [%]	%Inh (PAK7) [%]	%Inh (PCTK1) [%]	%Inh (PCTK2) [%]	%Inh (PCTK3) [%]	%Inh (PDGFRA) [%]	%Inh (PDGFRB) [%]	%Inh (PDPK1) [%]	%Inh (PFTAIRE2) [%]	%Inh (PFTK1) [%]	%Inh (PHKG1) [%]	%Inh (PHKG2) [%]	%Inh (PIK3C2B) [%]	%Inh (PIK3C2G) [%]	%Inh (PIK3CA) [%]	%Inh (PIK3CB) [%]	%Inh (PIK3CD) [%]
O=C1NC(=O)C(c2ccccc2)=C1Nc1cccc(O)c1 [SB-390534]	16	26	0	0	0	0	6	0	0	0	0	10	0	0	0	2	4	0	0	0
O=C(Nc1n[nH]c2nc(-c3ccccc3)c(Br)cc12)C1CC1 [SB-708998]	10	9	0	0	0	0	0	0	20	93.7	20	1	7	0	0	0	9	0	0	3
COC(=O)c1c(-c2ccccc2)c2cc(Br)ccc2c(=O)n1Cc1ccc(S(C)(=O)=O)cc1	17	26	6	35	2	23	5	0	8	73	0	7	0	24	13	7	11	7	28	0
Cc1cccc(-c2nc(Nc3ccc4c(cnn4C)c3)c3ccccc3n2)n1 [GW876731]	33	0	17	14	0	0	0	11	9	1	37	10	22	0	0	0	44	0	3	61
Nc1n[nH]c2nnc(-c3ccccc3)c(-c3ccccc3)c12 [GW554060]	0	0	0	0	0	0	0	20	0	2	3	8	19	5	0	0	0	0	47	8
COc1cc2nccc(Nc3cccc(Oc4ccccc4)c3)c2cc1OC.Cl [GW284543]	0	0	0	0	4	4	0	2	22	26	0	31	2	2	0	39	0	0	0	55
COc1cc2nccc(Nc3ccc(OCc4ccc(NC(C)=O)cc4)cc3)c2cc1OC.Cl [GW440135]	0	0	9	0	0	9	0	0	93.1	99.6	22	77	0	0	5	17	0	7	0	0
O=c1cc(N2CCOCC2)nc2n(Cc3ccc(F)c(Cl)c3)ccn12 [GSK2297099]	5	0	0	13	11	6	10	2	7	17	0	62	14	0	0	31	0	11	96.2	75
CCC(=O)c1c(-c2ccccc2)c2cc(Cl)ccc2c(=O)n1Cc1cc(S(C)(=O)=O)n(CC(F)F)n1	0	0	0	0	0	0	4	0	0	0	0	0	0	0	7	0	0	0	16	0
COc1cc(Nc2ccnc3ccc(C(F)(F)F)cc23)cc(OC)c1OC [GW577382]	0	31	4	0	7	0	0	7	0	36	32	8	0	3	0	0	0	0	0	0
Cc1nn2c(=O)cc(N3CCOCC3)nc2n1Cc1cccc(Cl)c1Cl [GSK2342769]	2	0	0	0	0	4	0	15	0	16	0	0	91.7	7	0	89	56	5	89	99.6
Nc1nccc2scc(-c3ccc4c(c3)CCN4C(=O)Cc3ccccc3)c12 [GSK2576924]	0	55	0	0	30	0	9	17	4	43	19	25	23	0	12	5	0	0	0	4
COc1cccc(C2=C(Nc3cccc(C(=O)O)c3)C(=O)NC2=O)c1 [SB-390770]	0	25	0	0	0	0	0	0	3	0	0	13	0	0	1	0	22	8	0	32
CCCNC(=O)Nc1ccc(Oc2ncnc3ccn(C)c23)cc1	30	0	0	12	5	15	8	0	54	46	0	10	0	0	0	19	27	14	0	30
O=C(Nc1n[nH]c2cc(-c3ccccc3F)ccc12)C1CC1 [SB-733371]	0	0	0	0	9	0	9	0	16	46	0	12	0	0	0	2	3	0	18	0
COc1cc2ncn(-c3cc(OCc4ccncc4Br)c(C(N)=O)s3)c2cc1OC [GW854278]	14	0	8	12	16	0	14	5	39	58	0	0	0	8	1	54	12	0	0	5
Cc1ccc(-c2ccc3c(ccc4sc5c(c43)NC[C@@H](C)N=C5N(C)C)n2)cn1	0	0	0	0	10	0	0	9	0	0	0	0	0	0	0	0	0	0	55	15
COc1ccc(-c2coc3ccc(-c4nnc(SCc5cccc(C#N)c5)o4)cc23)cc1	34	0	14	19	15	0	0	2	20	10	2	0	1	0	1	2	5	0	39	0
COc1ccc(-c2cc3c(C)nc(N)nc3n([C@H]3CC[C@H](O)CC3)c2=O)cn1	11	0	21	0	0	0	0	0	0	0	0	0	0	9	1	99.6	98.8	99.7	100	94.1
COc1ccc(-n2cnc3c(N)ncnc32)cc1 [SKF-97236]	0	28	0	16	0	0	0	0	63	95.1	12	20	17	0	0	0	27	2	9	0
Nc1ncnc2c1ncn2-c1ccc(Cl)cc1 [AH2635]	0	7	0	0	6	0	0	0	38	86	0	0	17	0	0	0	0	0	0	0
